Records with an inconclusive call do not appear. A number with no mark means an inactive call. The call rests on the fitted dose curve; in most records, active means well fitted cell-killing curve with a large enough effect; inconclusive means small, poorly fitted or top-dose-only effect, or effect the other way; inactive means no such curve, though single readings can be large or run the other way.
tested on: SKOV3; assay: Confirmatory qHTS for gynecologic anti-cancer compounds from libraries of approved drugs and bioactive compounds; conditions: gynecologic cancer cell panel viability, ATPlite luminescence, 48 h; series mostly up to 57.6 µM; activity change, negative = viability loss: at the top concentration; further: nearly all actives have a fitted effect of over 55% in size
Summary of the method: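 1,000 cells/well; 16 h pre-incubation 37 C, 5% CO2; pin-transferred cpd in DMSO, 11 conc (1:3), 57.5 uM–0.977 nM; 48 h; ATPlite, 15 min RT; luminescence → IC50.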
On the % scale 0 is the no-effect control and ±100 the full control effect.

Compound	activity change, negative = viability loss [%]
C[C@]12CC[C@H]3[C@@H](CCC4=CC(=O)CC[C@@H]43)[C@@H]1CC[C@@H]2OC(=O)CCc1ccccc1	5.75
C=C(C)[C@H]1Cc2c(ccc3c2O[C@@H]2COc4cc(OC)c(OC)cc4[C@@H]2C3=O)O1	-0.143
CCOc1ccccc1-n1c(C(C)N2CCN(C(=O)COc3ccc(Cl)cc3)CC2)nc2ccccc2c1=O (stereo not given)	-5.99
O=C(O)Cc1ccccc1	3.73
CCC(=O)O[C@H]1CC[C@H]2[C@@H]3CCC4=CC(=O)CC[C@]4(C)[C@H]3CC[C@]12C	-1.78
